High-throughput results deposited in PubChem BioAssay by National Center for Advancing Translational Sciences (NCATS).
CCT modulator: High-Throughput Screening for Modulators of Cytosolic Chaperonin Activity | activity change, % (no concentration beside the values), hits read low | AID 651819, 2012 | hit rate 0.3% among 360,000 | purified chaperonin ATPase assay, HTRF ADP detection, 30 min; in the data active = activity change below about -30%; also: % is scaled to controls: 0 for no effect and ±100 for the full control effect
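Nucleotide hydrolysis assay: TRiC at 20–40 nM final (set by batch activity) with 10 uM ATP, 30 min at 37 °C, in presence of 76 uM compound. Detection by competitive ADP HTRF, 30 min ambient.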
Nrf2 activator: qHTS of Nrf2 Activators; AREc32 ARE-luciferase reporter (MCF7-derived line), luminescence, 24 h; Potency, µM (top dose mostly 46.1 µM), for inactives: at the highest dose activation, actives largely listed as activators; hit rate 0.31% among 410,000; AID 624171, 2012; also: potency is read from the fitted curve at half-maximal effect; % of control where 0% means no effect; nearly all actives have a fitted effect of over 65% in size
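Each well held 1000 AREc32 cells, which were incubated with compound for 24 hr at 37 deg C after overnight attachment, and ARE reporter activity was quantified by firefly luciferase luminescence.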
AT treatment: qHTS Assay for Identifying a Potential Treatment of Ataxia-Telangiectasia; F2112 A-T fibroblasts, KAP-1 phosphorylation AlphaLISA; neocarzinostatin DNA damage 30 min before lysis; Potency, µM (doses to about 57.5 µM), for inactives: at the top dose activation, actives largely listed as activators; hit rate 0.19% among 320,000; AID 485349, 2010; also: potency is read from the fitted curve at half-maximal effect; % of control where 0% means no effect; nearly all actives have a fitted effect of over 45% in size
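ATM-like activity read as KAP-1 phosphorylation via AlphaLISA donor/acceptor antibody pairs after lysis and 6 hr at 25C. Cells were ATM-null patient fibroblasts (F2112, hTERT), dosed 60 min, then exposed to the DSB inducer NCS for 30 min.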
A549 tox-1: Nrf2 qHTS screen for inhibitors: counterscreen for cytotoxicity; hit rate 0.16% among 390,000; A549 ARE-Fluc cells, CellTiter-Fluor viability, 18-24 h; Potency, µM (highest dose often 46 µM), inactives show at the top dose activity change, negative = cytotoxicity, actives largely listed as inhibitors; AID 504648, 2011; also: potency is read from the fitted curve at half-maximal effect; % is scaled to controls: 0 for no effect and ±100 for the full control effect
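A549 ARE-Fluc cells in 5% FBS OPTI-MEM, 5000 cells/well, rested 2 h then exposed to compounds in concentration-response for 18-24 h at 37 °C. Viability by CellTiter-Fluor fluorescence (Ex 405/Em 525) after 30 min; luciferase luminescence (BugLite, 15 min, RT) read afterwards.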
Nrf2 block: Nrf2 qHTS screen for inhibitors; A549 ARE-Fluc reporter, luciferase luminescence, 18-24 h; Potency, µM (series often up to 46 µM), without a hit: at the top dose activity change, negative = inhibition, most hits filed as inhibitors; hit rate 2.1% among 360,000; AID 504444, 2011; also: potency is read from the fitted curve at half-maximal effect; % is scaled to controls: 0 for no effect and ±100 for the full control effect; nearly all actives have a fitted effect of over 60% in size
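In this cell-based qHTS, ARE-driven firefly luciferase in A549 cells reports Nrf2 activity; the luminescent signal after BugLite lysis is the measured value, with a prior CellTiter-Fluor read for cell health.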
TCR activator: Activators of T cell receptors: qHTS campaign; primary human leukocytes, anti-CD3, IL-2 HTRF, 48 h; AID 504894, 2011; 330,000 tested, under 10 active; Potency, µM (titrated, usually from 9.22 µM), inactives show at the highest dose activation of IL-2 secretion, most hits filed as activators; also: % of control where 0% means no effect
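TCR engagement came from a-CD3 beads alone, with compounds added to primary human leukocytes for 48 hr. Secreted IL-2 bridged europium cryptate- and d2-labelled anti-IL-2 antibodies, giving FRET emission at 665nm after 320nm excitation.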
FLuc enzyme inh: Nrf2 qHTS screen for inhibitors: Purified Fluc Biochemical Counterscreen for Hit Validation. shares compounds with Nrf2 block. purified firefly luciferase, luminescence inhibition. Potency, µM (top dose mostly 57.5 µM), inactives show at the top dose activity change, negative = inhibition, hits mostly inhibitors. hit rate 4% among 1,400. AID 720522, 2013; also: potency is read from the fitted curve at half-maximal effect; % is scaled to controls: 0 for no effect and ±100 for the full control effect; nearly all actives have a fitted effect of over 65% in size
Target sequence (P08659 whole entry, looked up): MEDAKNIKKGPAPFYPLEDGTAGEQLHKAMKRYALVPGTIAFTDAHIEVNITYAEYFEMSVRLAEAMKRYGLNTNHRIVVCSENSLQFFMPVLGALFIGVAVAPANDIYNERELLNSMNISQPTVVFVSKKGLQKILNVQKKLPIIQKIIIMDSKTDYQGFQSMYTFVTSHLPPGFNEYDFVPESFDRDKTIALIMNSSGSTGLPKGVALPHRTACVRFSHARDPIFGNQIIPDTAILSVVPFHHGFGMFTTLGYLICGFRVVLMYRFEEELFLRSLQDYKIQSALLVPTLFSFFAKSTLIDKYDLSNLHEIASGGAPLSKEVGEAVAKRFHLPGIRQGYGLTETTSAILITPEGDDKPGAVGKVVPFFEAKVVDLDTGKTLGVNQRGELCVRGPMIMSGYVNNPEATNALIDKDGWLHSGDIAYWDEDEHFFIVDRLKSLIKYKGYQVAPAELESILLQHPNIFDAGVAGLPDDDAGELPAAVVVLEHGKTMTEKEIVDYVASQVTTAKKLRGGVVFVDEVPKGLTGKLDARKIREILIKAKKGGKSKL
A549 tox-2: Nrf2 qHTS screen for inhibitors: A549 ARE-Fluc Cytotoxicity Counterscreen for Hit Validation | shares compounds with Nrf2 block | A549 ARE-Fluc cells, cytotoxicity counterscreen | Potency, µM (titrated, usually from 46.1 µM), inactives show at the highest dose activity change, negative = cytotoxicity, most hits filed as inhibitors | hit rate 2% among 1,400;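 also: potency is read from the fitted curve at half-maximal effect; cells exposed to compounds for 18 to 24 hours; % is scaled to controls: 0 for no effect and ±100 for the full control effect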
ARE-Fluc inh: Nrf2 qHTS screen for inhibitors: Nrf2 A549 ARE-Fluc Confirmation Assay for Hit Validation; shares compounds with Nrf2 block; A549 ARE-firefly luciferase reporter, luminescence; Potency, µM (titrated, usually from 46.1 µM), inactives show at the highest dose activity change, negative = inhibition, hits mostly inhibitors; hit rate 74% among 1,400; AID 720524, 2013; also: potency is read from the fitted curve at half-maximal effect; % is scaled to controls: 0 for no effect and ±100 for the full control effect; nearly all actives have a fitted effect of over 65% in size
Numbers without * were called inactive; ? = inconclusive; nt = no result shown; [ ] = dose if it differs, or a comment. Shown are actives, neighbours in structure and some others; about 2.6% of the full set was active somewhere. Unless noted, calls follow the shape of the dose curve; as a rule, active = well fitted curve in the direction sought with a large enough effect; inconclusive = small, poorly fitted or top-dose-only effect, or another doubt; inactive = no such curve, though single readings can be large; an effect the other way counts as inactive or inconclusive.

SMILES | CCT modulator | Nrf2 activator | AT treatment | A549 tox-1 | Nrf2 block | TCR activator | FLuc enzyme inh | A549 tox-2 | ARE-Fluc inh
COC(=O)CSc1ncnc2c1sc1nc3c(cc12)COC(C)(C)C3 | -2 | 0% | -8% | 1% | 2.9µM* | -2% | ? | -3% | 7.3µM*
CCCn1nnc(NC(=S)NC(=O)/C=C/c2ccc(Cl)cc2)n1 | 1 | -1% | -14% | -8% | ? | 6% | nt | nt | nt
Cc1ccc(C)c(S(=O)(=O)N2CCN(C(=O)c3ccccc3Cc3ccccc3)CC2)c1 | 1 | -1% | 1% | 3% | -9% | 3% | nt | nt | nt
NC(=O)c1c(-c2ccc(Cl)cc2Cl)csc1NC(=O)Cc1ccccc1 | 1 | 2% | 0% | -14% | 2.6µM* | -2%[46.1 µM] | -18% | 1% | 5.2µM*
Cc1nn(C)c2c1c(-c1ccccc1)cc(=O)n2CC(=O)NC(C)(C)C | nt | 5% | nt | 11% | -8% | nt | nt | nt | nt
CCN(CC)c1ccc(/C=C/c2ccnc3ccccc23)cc1 | nt | nt | nt | nt | nt | nt | ? | -12% | 15µM*
CC1(C)CC(N2CCCC2)=CC(=[N+]2CCCCCC2)C1 | -1 | -1% | 1% | -23% | -20% | 12% | nt | nt | nt
O=C(Nc1ccc(-c2nc3ccccc3s2)cc1)c1cc(-n2cnnc2)ccc1Cl | 1 | 3% | -4% | ? | 2.3µM* | 6% | ? | -13% | 7.3µM*
CCOc1ccc(NC(=O)CNC(=O)c2nn(-c3ccc(OC)c(OC)c3)c(=O)c3ccccc23)cc1 | 2 | 0% | 3% | -6% | -10% | 23% | nt | nt | nt
CNc1ccc(C=C2c3ccccc3-c3ccccc32)cc1 | nt | nt | nt | nt | nt | nt | ? | -25% | 3.7µM*
COc1ccc(C(=O)Oc2cc(N)n(S(=O)(=O)c3ccc(C)cc3)n2)cc1 | -2 | 0% | -1% | 3% | 7.3µM* | 5% | 3% | -9% | 2.1µM*
COC(=O)CCS(=O)(=O)c1nc(-c2ccccc2)cc(C(F)(F)F)n1 | 0 | ? | -6% | ? | ? | 0% | nt | nt | nt
C/C(=N\Nc1ccc2nncn2n1)c1ccccn1 | 1 | 0% | -8% | -27% | 3.7µM* | -1% | -17% | -9% | 2.6µM*
COc1cc(/C=C2\COC/C(=C\c3cc(OC)c(OC)c(OC)c3)C2=O)cc(OC)c1OC | 1 | -3% | ? | 9% | 5.8µM* | 3% | -1% | 2% | 0.12µM*
CC(/C=C/c1ccco1)=N/NC(=O)c1ccccc1Cl | 1 | ? | -2% | -1% | ? | 0% | nt | nt | nt
C(=C\c1ccccn1)/c1ccccc1 | nt | nt | nt | nt | nt | nt | 0% | -33% | 10µM*
COc1ccc(/C=C/c2cc(-c3ccc(C)cc3)o[n+]2C)cc1 | -2 | -2% | 11% | ? | 8.2µM* | -2% | -2% | ? | 2.9µM*
CC(C)CC(=NNC(=O)c1ccncc1)c1cc(Cl)ccc1O | -4 | 0% | nt | ? | 6.5µM* | -1% | 1% | -2% | 6.5µM*
O=C(N/N=C\c1ccc(Cl)cc1)C1=NOC2COC3(CCN(c4ccc([N+](=O)[O-])cc4)CC3)OCC12 (stereo not given) | -1 | 0% | 40% | ? | 2.6µM* | -1% | -1% | -12% | nt
CC(C(=O)Nc1ccc(O)cc1)c1cccc(C(=O)c2ccccc2)c1 (stereo not given) | 0 | 3% | 4% | -26% | 9.2µM* | 2% | -15% | 2% | ?
Cc1cccc(C(=O)NCC(=O)N2CCN(c3ccc(Cl)cc3)CC2)c1 | -4 | -1% | 7% | -1% | ? | 16% | nt | nt | nt
O=C1Cc2c([nH]c3ccc([N+](=O)[O-])cc23)-c2ccccc2N1 | -1 | -1% | nt | ? | 2.3µM* | -5% | -21% | ? | 2.3µM*
CCOC(=O)c1ccccc1NC(=O)COC(=O)C1CC(=O)N(CCc2ccccc2)C1 (stereo not given) | 0 | 0% | 2% | -12% | 6% | -6% | nt | nt | nt
O=C(Nc1cccc(-n2cccn2)c1)C1CCCN(Cc2ccc(C#CCCO)cc2)C1 (stereo not given) | -1 | 7% | 7% | -7% | -25% | 1% | nt | nt | nt
Cc1cc(C)c2oc(-c3ccc(NC(=O)c4cc(Br)ccc4Cl)cc3)nc2c1 | nt | 3% | nt | 1% | 5.8µM* | nt | -13% | -1% | 7.3µM*
SMILES | CCT modulator | Nrf2 activator | AT treatment | A549 tox-1 | Nrf2 block | TCR activator | FLuc enzyme inh | A549 tox-2 | ARE-Fluc inh
N#Cc1ccccc1NC(=O)C(=O)NCC(c1ccc2c(c1)OCO2)N1CCN(c2ccccc2)CC1 (stereo not given) | nt | 0% | nt | 7% | nt | nt | nt | nt | nt
Cc1c(Cl)cccc1NC(=O)COCc1cc(-c2ccc3c(c2)OCO3)on1 | nt | 0% | nt | 15% | -18% | nt | nt | nt | nt
O=C(COC(=O)Cc1ccc(Cl)cc1)NCc1ccco1 | 0 | 0% | 2% | 0% | 10% | -1% | nt | nt | nt
CCCc1sc(N/N=C/c2ccccn2)nc1-c1ccc(Br)cc1 | -1 | 0% | 0% | ? | 2.9µM* | 3% | -29% | -29% | 5.8µM*
Cc1ccc(S(=O)(=O)NCc2nc(-c3cccc(C)c3)no2)cc1 | nt | 2% | nt | 12% | -16% | nt | nt | nt | nt
COc1ccc2c(c1)N(C)/C(=C/c1cccc[n+]1C)S2 | -1 | 3% | -7% | 16µM* | 3.3µM* | -1% | -1% | ? | 4.1µM*
O=C(CN1C(=O)c2ccccc2S1(=O)=O)c1ccc2c(c1)OCCCO2 | 0 | -2% | -5% | -2% | 0.18µM* | -3% | 1% | -8% | 8.2µM*
CCn1cc(S(=O)(=O)CC(=O)Nc2cc(C)on2)c2ccccc21 | 0 | -1% | -1% | 0% | -22% | -3% | nt | nt | nt
O=C(COc1ccccc1F)Nc1ccc2nc(SCC(=O)N3CCCC3)sc2c1 | nt | 7% | nt | -14% | ? | nt | nt | nt | nt
CN(Cc1ccccc1)C(=O)c1ccc(NC(=O)Cc2ccc(NC(=O)C3CCN(C(=O)CCc4ccccc4)CC3)cc2)cc1 | -4 | 2% | nt | 5% | ? | -5% | nt | nt | nt
